{"source": "PubChem BioAssay (NCI)", "note": "The panel holds about 83,000 compounds, 20% with a hit somewhere; the sample as a whole holds those more often.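 Method: cells in 96-well plates; compound added at one concentration; 48 h incubation; percent growth measured; values under 10 scored active.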 Unmarked numbers belong to inactive results. Active and inactive are the calls of the source."}
{"tested_on": "NCI-H226 lung", "assay": "NCI-60 one-dose screen, 48 h (100 = growth as untreated, 0 = no growth, -100 = all killed)", "conditions": "10 µM", "protocol": "Growth inhibition of the NCI-H226 human Non-Small Cell Lung tumor cell line is measured as a screen for anti-cancer activity. Cells are grown in 96 well plates and exposed to the test compound for 48 hours. Compounds are tested at a single concentration, which is 10^-5 M for most compounds. The reported endpoint is percent growth (GI% or GIPRCNT), where numbers from 0 - 100% represent growth inhibition, and numbers from -100% - 0 represent cell death. For example, a value of 40 represents 60% growth inhibition. A value of 0 means no net growth occurred over the course of the experiment. A value of -40 indicates 40% of cells at the beginning of the experiment died by the end of the experiment. A value of -100 means all cells are dead at the end of the experiment.\nNCI-60 Human Tumor Cell Lines Screen was performed using the standard one-dose NCI protocol, which is described in more detail at https://dtp.cancer.gov/discovery_development/nci-60/default.htm.\nCompounds with GIPRCNT values below 10 were considered active. Activity score was based on GIPRCNT using the following formula: […]\nScore is 0 for GIPRCNT values of 100 or above, 50 for GIPRCNT values of 0, and 100 for GIPRCNT values of -100."}
{"smiles": "Cc1ccc(N(CSc2ccc(Cl)cc2)CSc2ccc(Cl)cc2)cc1", "growth": "71.9%"}
{"smiles": "COc1cc(C2=NN(c3ccc(S(N)(=O)=O)cc3)C(c3ccc(Cl)cc3)C2)cc(OC)c1OC", "note": "(stereo not given)", "growth": "55.6%"}
{"smiles": "Nc1nc(N)c(N=Nc2c(Br)cc(S(N)(=O)=O)cc2Br)c(N)n1", "growth": "91.9%"}
{"smiles": "Cc1cc[n+](CCc2ccccc2)cc1", "growth": "102%"}
{"smiles": "COc1ccc(-c2nc3sccn3c2/C=C/C(=O)c2cc(OC)c(OC)c(OC)c2)cc1OC", "growth": "64.9%"}
{"smiles": "CC(=O)Nc1ccc(S(=O)(=O)N/N=C\\c2ccc(Cl)c(Cl)c2)cc1", "growth": "100%"}
{"smiles": "Cc1nc2cc(Nc3nc(N4CCOCC4)nc(N4CCN(C)CC4)n3)ccc2n1Cc1ccccc1", "growth": "71.3%"}
{"smiles": "Cc1ccc(-c2c3c(N)c4c(nc3nc3c2c(C)nn3-c2ccccc2)CCCC4)cc1", "growth": "91.8%"}
{"smiles": "COc1ccc(-n2ncc3c2ccc2cc(S(=O)(=O)c4ccccc4)c(=O)n(C)c23)cc1", "growth": "52.6%"}
{"smiles": "Cc1nn(CC(=O)O)c2c1C(=O)CC(C)(C)C2", "growth": "93.6%"}
{"smiles": "CCCCCCCCCCCC(=O)[O][Sn]([CH2]CCC)([CH2]CCC)[CH2]CCC", "growth": "-66% (active)"}
{"smiles": "COc1cccc(-c2ccc3c(c2)C2CCN(Cc4ccccc4)C3C2)c1", "note": "(stereo not given)", "growth": "99.2%"}
{"smiles": "CN1CCN(CCCn2c3c(sc4ncccc43)c(=O)n3nnc(-c4ccccc4)c23)CC1", "growth": "96.2%"}
{"smiles": "NC1=NC(c2ccccc2OS(=O)(=O)c2ccc(Br)cc2)n2c(nc3ccccc32)N1", "note": "(stereo not given)", "growth": "102%"}
{"smiles": "O=S(=O)(OCCO)c1ccccc1", "growth": "98.1%"}
{"smiles": "Cc1nc2cc(Nc3nc(Nc4ccc(F)cc4)nc(N4CCN(C)CC4)n3)ccc2n1Cc1ccccc1", "growth": "65%"}
{"smiles": "COc1ccc(/C=C(\\C#N)c2ccc(OC)cc2)cc1", "growth": "82.7%"}
{"smiles": "C=CC(=O)N1CC2(CC(n3nc(-c4ccc(Oc5ccccc5)cc4)c4c(N)ncnc43)C2)C1", "growth": "15.8%"}
{"smiles": "COc1ccc(-n2ncc3c4nc(OC)c(S(=O)(=O)c5ccccc5)cc4ccc32)cc1", "growth": "45.3%"}
{"smiles": "Clc1ccc(C2=NN(c3ccccc3)[C@H](c3cn(-c4ccccc4)nc3-c3ccccc3)C2)cc1", "growth": "96.1%"}
{"smiles": "Cn1c2ccc(Cl)cc2c2nn(C(=O)c3ccccc3)c(=O)nc21", "growth": "93.7%"}
{"smiles": "COc1cccc(C2C3=C(COC3=O)N(CCO)c3cc4c(cc32)OCO4)c1", "note": "(stereo not given)", "growth": "51.6%"}
{"smiles": "COc1ccc(C(=O)COc2cccc(/C=C3\\CSc4ccc(C)cc4C3=O)c2)cc1", "growth": "77.7%"}
{"smiles": "CCC(C)[C@H]1O[C@]2(CC[C@@H]1C)C[C@@H]1C[C@@H](C/C=C(\\C)[C@@H](OC3C[C@H](OC)C(O[C@H]4C[C@H](OC)[C@@H](O)[C@H](C)O4)[C@H](C)O3)[C@@H](C)/C=C/C=C3\\CO[C@@H]4[C@H](O)C(C)=C[C@@H](C(=O)O1)[C@]34O)O2", "note": "(stereo not given in full)", "growth": "6.79% (active)"}
{"smiles": "COc1ccc(/C=C2\\CN(Cc3cn(CCCNc4ccnc5cc(Cl)ccc45)nn3)C/C(=C\\c3ccc(OC)c(OC)c3)C2=O)cc1OC", "growth": "-52.4% (active)"}
{"smiles": "CCCCC(=O)N/N=C/c1cc(I)cc(I)c1O", "growth": "73.3%"}
{"smiles": "Cc1nc2cc(Nc3nc(Nc4ccc(F)cc4)nc(N4CCCC4)n3)ccc2n1Cc1ccccc1", "growth": "-17.1% (active)"}
{"smiles": "C=CC[P+](c1ccccc1)(c1ccccc1)c1ccccc1", "growth": "74.1%"}
{"smiles": "COc1cc2nc(N3CCC[C@H](NC4=CC(=O)c5ccccc5C4=O)C3)nc(N)c2cc1OC", "growth": "107%"}
{"smiles": "N#Cc1c(O)c2c(c(O)c1C#N)C(=O)c1ccccc1C2=O", "growth": "87.8%"}
{"smiles": "CCOC(=O)C(CC(c1ccccc1)N1CCCCC1)[N+](=O)[O-]", "note": "(stereo not given)", "growth": "82.9%"}
{"smiles": "Cc1nc(NN)c([N+](=O)[O-])c(NN)n1", "growth": "106%"}
{"smiles": "COc1cccc(C2C3=C(COC3=O)N(CCO)c3cc4c(cc32)CCC4)c1", "note": "(stereo not given)", "growth": "13.4%"}
{"smiles": "Cc1cc(C)c(S(=O)O)c(C)c1", "growth": "99%"}
{"smiles": "O=C(Nc1ccc(F)cc1)c1ccc(C(=O)Nc2ccc(F)cc2)cc1", "growth": "99.5%"}
{"smiles": "Cn1cc(C(=O)NCCC(=N)N)cc1NC(=O)CN=C(N)N", "growth": "90.7%"}
{"smiles": "COc1cc(C2C3=C(COC3=O)N(CCO)c3cc4c(cc32)OCO4)cc(OC)c1O", "note": "(stereo not given)", "growth": "61.7%"}
{"smiles": "O=C(COc1cccc(/C=C2\\COc3ccccc3C2=O)c1)c1ccccc1", "growth": "68.7%"}
{"smiles": "O=C1/C(=C/c2ccc(Cl)cc2)CN(Cc2cn(CCCNc3ccnc4cc(Cl)ccc34)nn2)C/C1=C\\c1ccc(Cl)cc1", "growth": "-81.4% (active)"}
{"smiles": "COC(=O)CCC(=O)c1ccccc1", "growth": "115%"}
